From PubChem BioAssay
Activity calls are given as the source filed them. Unless noted, no rule for the calls is given here.

Columns and labels:
[1] = compounds binding Alexa647 anti-His antibody – biochemical, small-molecule microarray, 635 nm fluorescence, artefact control for SMM control protein annotation, primary screen (AID 1128); details: higher = more signal;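 also: score merges feature fluorescence with signal-to-noise for each printed compound spot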
[2] = tested on: Human papillomavirus type 1a E7 protein (residues 1-88); assay: HPV1a E7 small-molecule binders, primary screen, biochemical, small-molecule microarray, residues 1-88, 635 nm (AID 1129); details: small-molecule microarray binding, fluorescence 635 nm; higher = more signal
[3] = target: Focal adhesion kinase 1 (Homo sapiens) (UniProt Q05397); assay: PTK2 protein binding on printed compound slides – biochemical, small-molecule microarray, 635/667 nm fluorescence, BSA, DTT, primary screen (AID 1130); details: 635 nm fluorescence, higher = more signal;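 also: composite of spot emission at 667 nm and signal to noise over triplicate slides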
[4] = tested on: Fibrinogen (Alexa647-labelled); assay: Alexa647-fibrinogen binding to printed small molecules – biochemical, small-molecule microarray, 635/667 nm fluorescence, artefact control for SMM control-protein annotation, profiling panel (AID 1131); details: fibrinogen-A647 binding fluorescence, higher = more signal;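 also: z-score merges 667 nm fluorescence with per-spot signal-to-noise over triplicate slides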
[5] = target: Follistatin (Homo sapiens) (UniProt P19883); assay: FST protein binding to printed compounds – biochemical, small-molecule microarray, 635/667 nm fluorescence, primary screen (AID 1132); details: 635 nm fluorescence, higher = more signal
[6] = target: Fibroblast growth factor 2 (Homo sapiens) (UniProt P09038); assay: basic fibroblast growth factor binding to printed compounds – biochemical, small-molecule microarray, 635/667 nm fluorescence, primary screen (AID 1133); details: FGF2, fluorescence 635/667, higher = more signal
[7] = JC-1 mitochondrial potential readout, lung cancer cells – cell-based, A549, JC-1 fluorescence, basal, 24 h, 100 nL, profiling panel (AID 1138); details: higher = more signal;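 also: A549 lung adenocarcinoma cells under basal conditions with no added stimulus; test concentration not given here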
Lefty1 = Lefty1 protein binding to printed compounds – biochemical, small-molecule microarray, 635/667 nm fluorescence, primary screen (AID 1139); details: fluorescence 635/667, higher = more signal
[8] = tested on: wheat germ agglutinin (Triticum aestivum), Alexa647-labelled; assay: Alexa647-WGA lectin binding to printed small molecules – biochemical, small-molecule microarray, 635/667 nm fluorescence, artefact control for SMM control-protein annotation, profiling panel (AID 1140); details: WGA-A647 binding, 635 nm fluorescence, higher = more signal;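 also: score merges 667 nm feature emission with signal to noise over triplicate slides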
[9] = target: Luciferin 4-monooxygenase (Photinus pyralis) (UniProt P08659); assay: inhibition of purified Photinus pyralis luciferase – biochemical, luminescence, purified enzyme, 2006 set, primary screen (AID 1141); details: purified firefly luciferase, SteadyGlo luminescence, 30 min; higher = more signal, called active from +8 up or from −8 down;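 also: cell-free assay with purified firefly luciferase at 100 ng per well in PBS; test concentration not given here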
[10] = tested on: Wnt5a (protein binding on small-molecule microarray); assay: small molecules binding Wnt5a protein – biophysical, small-molecule microarray, 635/667 nm fluorescence, primary screen (AID 1142); details: 635 nm fluorescence, higher = more signal;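 also: fluorescence read at 667 nm with signal to noise per printed feature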
[11] = ATP-based viability of Huh7 replicon cells – cell-based, CellTiter-Glo luminescence, basal, 48 h, cytotoxicity control for HCV replication inhibitor project, primary screen (AID 1143); details: higher = more signal, called active from +8 up or from −8 down;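 also: Huh7 hepatoma cells carrying a hepatitis C replication reporter with no stimulus; test concentration not given here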
[12] = Pseudomonas biofilm growth suppression – PAO1 strain, BacTiter-Glo luminescence, LB-PBS, primary screen (AID 1144); details: P. aeruginosa PAO1 biofilm, 12 h, higher = more signal
[13] = basal CRE-LacZ reporter activity in PC12 – cell-based, unstimulated, primary screen (AID 1145); details: no forskolin, luminescence, 4.5 h, higher = more signal, called active from +8 up or from −8 down
[14] = forskolin-driven CRE-LacZ activity in PC12 – cell-based, CRE-LacZ reporter, forskolin-stimulated, primary screen (AID 1146); details: luminescence, 4.5 h, higher = more signal, called active from +8 up or from −8 down;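 also: PC12 cells with 6xCRE LacZ reporter stimulated by forskolin 10 µM; beta-galactosidase reporter signal reflecting CREB driven transcription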
[15] = target: Streptavidin (Streptomyces avidinii) (UniProt P22629); assay: compounds binding control protein streptavidin – biophysical, small-molecule microarray, 635/667 nm fluorescence, artefact control for SMM compound annotation, primary screen (AID 1147); details: higher = more signal;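 also: signal reflects streptavidin binding to arrayed compounds as a control protein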
[16] = probe aInhba binding on compound microarray – biochemical, small-molecule microarray, 635/667 nm fluorescence, primary screen (AID 1148); details: higher = more signal;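 also: score merges 667nm spot fluorescence with signal-to-noise for antibody binding to printed compounds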
Torsin-1A (Homo sapiens) [17] = target: Torsin-1A (Homo sapiens) (UniProt O14656); assay: TOR1A wild-type binding on microarray – cell lysate, small-molecule microarray, lysate, 635/667 nm, primary screen (AID 1149); details: COS7 hTOR1A-WT lysate, 635 nm fluorescence, higher = more signal
Torsin-1A (Homo sapiens) [18] = target: Torsin-1A (Homo sapiens) (UniProt O14656); assay: torsin A mutant lysate binding on microarrays – cell lysate, small-molecule microarray, COS7 lysate, 635/667 nm fluorescence, primary screen (AID 1150); details: COS7 hTOR1A mutant lysate, 635 nm fluorescence, higher = more signal;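 also: score pools 667 nm emission and signal to noise measuring lysate protein binding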
[19] = tested on: Sonic hedgehog protein (Shh); assay: Sonic hedgehog microarray binding compounds – biochemical, small-molecule microarray, 635/667 nm fluorescence, primary screen (AID 1151); details: 635 nm fluorescence, higher = more signal;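 also: Shh protein binding to compounds spotted on small-molecule microarray slides; score combines spot fluorescence intensity with signal-to-noise across triplicate slides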

Fibroblast growth factor 2 (Homo sapiens), sequence (P09038 whole entry, looked up): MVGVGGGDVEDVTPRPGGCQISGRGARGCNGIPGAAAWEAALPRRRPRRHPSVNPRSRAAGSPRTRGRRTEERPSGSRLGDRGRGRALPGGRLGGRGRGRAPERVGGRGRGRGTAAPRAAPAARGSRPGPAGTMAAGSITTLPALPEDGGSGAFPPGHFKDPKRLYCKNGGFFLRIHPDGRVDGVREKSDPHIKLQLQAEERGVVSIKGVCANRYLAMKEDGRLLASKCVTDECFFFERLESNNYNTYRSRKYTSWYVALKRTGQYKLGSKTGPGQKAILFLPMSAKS
Streptavidin (Streptomyces avidinii), sequence (P22629 whole entry, looked up): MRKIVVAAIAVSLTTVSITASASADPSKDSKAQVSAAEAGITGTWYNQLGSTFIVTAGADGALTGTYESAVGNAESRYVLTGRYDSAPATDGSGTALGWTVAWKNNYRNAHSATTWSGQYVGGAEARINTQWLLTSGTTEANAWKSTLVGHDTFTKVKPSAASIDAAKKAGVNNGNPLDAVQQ
Luciferin 4-monooxygenase (Photinus pyralis), sequence (P08659 whole entry, looked up): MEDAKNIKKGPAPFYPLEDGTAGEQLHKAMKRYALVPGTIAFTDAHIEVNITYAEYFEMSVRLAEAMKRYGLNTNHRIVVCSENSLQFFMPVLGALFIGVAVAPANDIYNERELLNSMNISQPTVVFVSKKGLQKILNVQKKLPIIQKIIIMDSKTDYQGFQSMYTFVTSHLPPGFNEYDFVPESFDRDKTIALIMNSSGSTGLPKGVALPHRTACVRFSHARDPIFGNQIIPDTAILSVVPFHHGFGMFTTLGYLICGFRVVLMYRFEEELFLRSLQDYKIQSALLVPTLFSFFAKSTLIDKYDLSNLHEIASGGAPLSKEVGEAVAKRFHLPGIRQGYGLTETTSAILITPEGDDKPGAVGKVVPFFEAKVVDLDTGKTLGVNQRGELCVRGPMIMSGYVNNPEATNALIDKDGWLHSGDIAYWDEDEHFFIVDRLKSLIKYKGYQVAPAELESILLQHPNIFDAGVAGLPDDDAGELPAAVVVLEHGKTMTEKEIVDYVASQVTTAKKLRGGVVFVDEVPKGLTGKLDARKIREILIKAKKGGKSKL
Follistatin (Homo sapiens), sequence (P19883 whole entry, looked up): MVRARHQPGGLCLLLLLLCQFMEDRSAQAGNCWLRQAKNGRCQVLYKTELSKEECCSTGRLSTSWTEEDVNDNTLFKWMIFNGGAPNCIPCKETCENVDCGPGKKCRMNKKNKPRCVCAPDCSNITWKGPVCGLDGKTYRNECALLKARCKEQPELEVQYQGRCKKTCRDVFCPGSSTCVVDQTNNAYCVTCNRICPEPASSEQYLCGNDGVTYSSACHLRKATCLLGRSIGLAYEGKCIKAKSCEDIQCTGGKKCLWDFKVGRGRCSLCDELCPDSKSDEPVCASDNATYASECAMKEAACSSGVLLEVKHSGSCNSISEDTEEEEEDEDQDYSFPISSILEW
Focal adhesion kinase 1 (Homo sapiens), sequence (Q05397 whole entry, looked up): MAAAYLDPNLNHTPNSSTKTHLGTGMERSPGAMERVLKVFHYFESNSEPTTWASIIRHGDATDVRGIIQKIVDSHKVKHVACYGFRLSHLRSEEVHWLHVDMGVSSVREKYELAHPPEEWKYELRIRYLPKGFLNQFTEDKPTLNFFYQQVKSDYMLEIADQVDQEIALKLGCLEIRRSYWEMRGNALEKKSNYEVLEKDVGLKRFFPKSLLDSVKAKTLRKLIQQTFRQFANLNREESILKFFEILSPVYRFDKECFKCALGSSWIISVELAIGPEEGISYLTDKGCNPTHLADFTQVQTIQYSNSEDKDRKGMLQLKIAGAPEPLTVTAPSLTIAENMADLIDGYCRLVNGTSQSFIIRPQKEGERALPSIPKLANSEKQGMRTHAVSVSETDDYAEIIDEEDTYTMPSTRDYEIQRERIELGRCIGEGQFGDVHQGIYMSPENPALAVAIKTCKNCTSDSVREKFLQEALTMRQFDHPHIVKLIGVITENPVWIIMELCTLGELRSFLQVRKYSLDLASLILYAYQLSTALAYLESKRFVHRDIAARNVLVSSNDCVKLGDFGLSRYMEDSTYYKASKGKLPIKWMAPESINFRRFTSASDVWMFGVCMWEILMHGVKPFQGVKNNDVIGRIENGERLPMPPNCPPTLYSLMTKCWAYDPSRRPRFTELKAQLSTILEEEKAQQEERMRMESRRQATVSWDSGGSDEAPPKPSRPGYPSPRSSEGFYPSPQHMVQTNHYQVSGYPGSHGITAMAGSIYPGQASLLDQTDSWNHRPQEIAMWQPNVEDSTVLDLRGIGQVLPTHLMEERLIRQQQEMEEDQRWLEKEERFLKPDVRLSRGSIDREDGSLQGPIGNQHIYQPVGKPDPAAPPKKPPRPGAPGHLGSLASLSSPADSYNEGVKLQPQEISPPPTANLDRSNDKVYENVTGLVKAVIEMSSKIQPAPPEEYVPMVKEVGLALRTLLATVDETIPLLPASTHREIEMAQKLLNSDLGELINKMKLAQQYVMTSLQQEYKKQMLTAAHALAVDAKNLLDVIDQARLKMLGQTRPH
Torsin-1A (Homo sapiens), sequence (O14656 whole entry, looked up): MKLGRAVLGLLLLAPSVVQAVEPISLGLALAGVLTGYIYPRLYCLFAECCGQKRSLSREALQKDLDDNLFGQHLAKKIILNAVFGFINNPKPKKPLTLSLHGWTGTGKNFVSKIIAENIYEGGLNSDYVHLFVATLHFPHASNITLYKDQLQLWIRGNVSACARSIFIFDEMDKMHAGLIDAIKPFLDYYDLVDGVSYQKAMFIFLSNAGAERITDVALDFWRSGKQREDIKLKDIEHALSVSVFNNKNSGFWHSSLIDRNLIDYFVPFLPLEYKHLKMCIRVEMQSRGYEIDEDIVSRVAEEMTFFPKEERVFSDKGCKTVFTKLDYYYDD

Compound	composite z-score [1]	composite z-score [2]	composite z-score [3]	composite z-score [4]	composite z-score [5]	composite z-score [6]	z-score [7]	composite z-score (Lefty1)	composite z-score [8]	z-score [9]	composite z-score [10]	z-score [11]	z-score [12]	z-score [13]	z-score [14]	composite z-score [15]	composite z-score [16]	composite z-score (Torsin-1A (Homo sapiens) [17])	composite z-score (Torsin-1A (Homo sapiens) [18])	composite z-score [19]
C=C[C@@H](O)[C@H]1CC(c2ccccc2)=NO1	0.103	-0.565	-0.0062	-0.0611	-0.16	-0.121	1.12	-0.0793	-0.288	-1.53 (inactive)	-0.184	0.0011 (inactive)	0.15 (inactive)	1.03 (inactive)	0.167 (inactive)	0.174	-0.183	0.154	0.334	-0.18
CCCCC(CC)C(O)C1C=CC2C(=O)NC(=O)C2N1Nc1ccccn1 (stereo not given)	2.27	1.17	0.178	1	0.962	-0.539	0.933	0.21	1.21	-1.55 (inactive)	-0.129	0.683 (inactive)	-1.03 (inactive)	-0.322 (inactive)	-0.634 (inactive)	0.91	-0.0405	0.312	0.624	-0.0493
CC(C)C[C@@H]1NC(=O)[C@@H]2C[C@H](C(=O)NCc3ccc(F)cc3)[C@H](c3ccc(O)cc3)N2C1=O	2.13	0.0885	0.317	0.248	1.34	1.91	0.634	0.689	-0.299	-0.0763 (inactive)	0.187	-0.393 (inactive)	-0.0526 (inactive)	-0.26 (inactive)	-0.101 (inactive)	-0.419	-0.118	0.483	0.44	1.46
C[C@@]1([C@@H](NC(=O)c2cccs2)c2ccc(-c3ccccc3)cc2)C[C@H]1C1CCCCC1	-1.16	-0.678	0.429	-1.76	-0.27	-1.48	-0.255	-0.507	-1.45	1.44 (inactive)	-0.465	-4.41 (inactive)	0.141 (inactive)	0.201 (inactive)	-0.169 (inactive)	-0.649	-0.157	-1.24	-0.787	-1.46
COCCCNC(=O)[C@@]1(Cc2ccccc2I)c2ccccc2C(=O)N(Cc2ccccc2Cl)[C@H]1c1ccc(CO)cc1	1.25	0.494	0.692	0.912	0.583	-0.125	0.723	0.246	0.897	1.29 (inactive)	-0.193	-4.15 (inactive)	-1.72 (inactive)	-0.529 (inactive)	-0.656 (inactive)	1.46	-0.0538	-0.0444	-0.078	0.191
NC(=O)NCC#Cc1ccc2c(c1)[C@]1(C(=O)N2)[C@H](c2ccc(OCCO)cc2)N2[C@H](c3ccccc3)[C@H](c3ccccc3)OC(=O)[C@H]2[C@@H]1C(=O)N1CCCCCCC1	0.418	1.18	1.08	0.41	1.39	1.15	-1	1.64	1.44	-0.254 (inactive)	1.4	0.132 (inactive)	0.848 (inactive)	-0.0515 (inactive)	0.449 (inactive)	3.11	1.93	0.533	1.02	1.35
